The structures appear in SMILES notation. Inconclusive results are not listed. Calls of active or inactive are those of the source. Calls follow the shape of the dose curve; as a rule, active = well fitted inhibition curve with a large enough effect in the signal ratio, with a control signal flat (not every such curve was filed as active); inconclusive = small, poorly fitted or top-dose-only effect, or effect the other way, or a change in a side signal; inactive = no such curve, though single readings can be large or run the other way; the % refers to the signal ratio.

Chain of Peroxisome proliferator-activated receptor delta (Homo sapiens) (Q03181 whole entry, looked up): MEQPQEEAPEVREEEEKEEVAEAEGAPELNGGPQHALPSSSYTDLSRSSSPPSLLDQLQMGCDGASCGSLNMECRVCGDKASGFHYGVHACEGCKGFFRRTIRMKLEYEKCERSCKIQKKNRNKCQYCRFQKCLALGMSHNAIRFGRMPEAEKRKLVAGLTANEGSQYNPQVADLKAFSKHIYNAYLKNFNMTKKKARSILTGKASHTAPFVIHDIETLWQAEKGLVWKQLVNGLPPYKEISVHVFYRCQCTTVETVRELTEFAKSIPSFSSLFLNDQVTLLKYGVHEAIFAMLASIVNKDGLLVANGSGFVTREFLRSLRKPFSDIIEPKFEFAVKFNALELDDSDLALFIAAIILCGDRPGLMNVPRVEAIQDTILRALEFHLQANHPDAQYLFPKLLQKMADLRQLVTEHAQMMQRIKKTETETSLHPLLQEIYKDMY

For the assay, the target named is Peroxisome proliferator-activated receptor delta (Homo sapiens) (UniProt Q03181). The experiment in a line: qHTS assay for small molecule antagonists of peroxisome proliferator-activated receptor delta signaling (AID 588535). Particulars: HEK293T PPARd-UAS-bla, beta-lactamase FRET ratio, 18 h; series mostly up to 76.7 µM. From the text:
NIH Chemical Genomics Center [NCGC] U.S. Environmental Protection Agency [EPA] National Institutes of Environmental Health Sciences [NIEHS] National Toxicology Program [NTP] NCGC Assay Overview The Peroxisome proliferator-activated receptors (PPARs) are lipid-activated transcription factors of the nuclear receptor superfamily with three distinct subtypes namely PPAR alpha, PPAR delta (also called PPAR beta) and PPAR gamma. All these subtypes heterodimerizes with Retinoid X receptor (RXR) and have different physiological functions. […] This role of PPAR delta implicates the potential use of its ligands in the treatment of metabolic disorders.
NCGC Assay Protocol Summary Using a beta-lactamase reporter-gene under control Peroxisome Proliferator-Activated Receptor delta (PPAR-delta) response element, a cell-based assay [GeneBLAzer (PPAR-delta-UAS-bla assay developed by Invitrogen] was used to measure PPAR-delta ligands signaling. GeneBLAzer PPAR-delta-UAS-bla HEK293T cells were used with assay medium containing 2% charcoal/dextran FBS. The assay was performed in clear bottom black Greiner 1536-well plates. Library compounds were measured for their ability to inhibit the reporter gene activity. Compounds were screened in a titration series in 1536-well format. The fluorescence intensity (405 nm excitation, 460/530 nm emission) was measured using an EnVision plate reader. […] Concentration-response titration points for each compound were fitted to the Hill equation yielding concentrations of half-maximal inhibition (IC50) and maximal response (efficacy) values. qHTS protocol for PPAR-delta beta-lactamase assay in antagonist mode [Step] [Parameter] [Value] [Description] 1. Reagent; 5 uL; 4000 cells/well 2. Incubation; 37 C for 5 hrs 3. Compounds; 23 nL; 0.59 nM to 92 uM 4. […] Incubation; 37 C for 18 hrs 7. Detection reagent; 1 uL of CCF4-dye 8. Incubation; RT for 2 hrs 9. Detection; Fluorescence; Envision plate reader
On the technique in general: Quantitative high-throughput screening tests each substance at several concentrations.
Regarding `CC(C)(c1ccc(O)cc1)c1ccc(O)cc1`, the result was inactive.
In the case of `Oc1ccccc1`, the outcome was inactive.
Consider `CCCCCCCCCCCCCCCC[n+]1ccccc1`, for which the outcome was inactive.
Consider `COC(=O)c1c(Cl)c(Cl)c(C(=O)OC)c(Cl)c1Cl`, for which the outcome was inactive.
In the case of `CCCCCCCCCCCC[N+](C)(C)Cc1ccccc1`, the result was inactive.
As to `CCCCC(CC)COC(=O)c1ccccc1C(=O)O` (configuration not stated), the result was inactive.
For `Cc1cc(C(C)(C)C)c(O)c(C(C)(C)C)c1`, the result was inactive.
As for `CC(=O)OC/C=C(C)/C=C/C=C(C)/C=C/C1=C(C)CCCC1(C)C`, the outcome was inactive.
Turning to `O=C(c1ccccc1)c1ccccc1`, the result was inactive.
With `CC(C)(C)c1ccc(O)c(O)c1`, the result was inactive.
For the compound `Cc1ncc(CO)c(CO)c1O`, the outcome was inactive.
As for `Cc1ccc(O)cc1`, the entry is “inactive”; as for `CC(C)C(C)(C)C(C)(C)C(C)(C)S`, “inactive”; as for `COc1cc(C=O)ccc1O`, “inactive”.
With `O=C(Oc1ccccc1)c1cccc(C(=O)Oc2ccccc2)c1` the entry was “inactive”; with `CN1C(=O)c2ccccc2C1=O`, “inactive”; with `CCCC(=O)c1cc(O)c(O)cc1O`, “inactive”.

The record behind these values is PubChem BioAssay (NCATS).
